From PubChem BioAssay
Rows were chosen to be rich in hits. Some 12% of all compounds tested hit in one or more screens of this group.
BAZ2B inh = blocks human BAZ2B. AID 504333. AlphaScreen BAZ2B-H3K14Ac peptide displacement. Q9UIF8. 360,000 tested, 4.4% active. Potency, µM (titrated, usually from 114 µM), inactives show at the top dose activity change, negative = inhibition, most hits filed as inhibitors; also: % is scaled to controls: 0 for no effect and ±100 for the full control effect; nearly all actives have a fitted effect of over 60% in size
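Complex of BAZ2B and biotin-H3K14Ac (50 nM apiece) forms over 30 min at RT, then faces library compounds up to 110 uM for another 30 min; AlphaScreen beads added, 20 min dark incubation, luminescence read.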
HP1b chromo inh = blocks HP1-beta chromodomain binding to methylated histone tails | AID 540317 | Potency, µM (doses to about 114 µM), inactives show at the top dose activity change, negative = inhibition, hits mostly inhibitors | AlphaScreen HP1-beta / biotin-H3K9me3 peptide binding | P83916 | 390,000 tested, 0.56% active; also: nearly all actives have a fitted effect of over 70% in size
Target sequence (P83916 whole entry, looked up): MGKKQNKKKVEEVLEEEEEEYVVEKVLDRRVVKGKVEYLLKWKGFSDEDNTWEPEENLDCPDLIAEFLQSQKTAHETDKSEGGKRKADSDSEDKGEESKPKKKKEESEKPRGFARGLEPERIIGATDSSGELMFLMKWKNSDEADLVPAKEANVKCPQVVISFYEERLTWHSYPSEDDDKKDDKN
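HP1-beta protein (50 nM final) preincubated 30 min at room temperature with biotinylated H3(1-18)K9me3 peptide (50 nM) in PBS pH 7.4, 0.01% Tween-20, then compound added for 30 min. AlphaScreen streptavidin donor/nickel chelate acceptor beads (10 ug/mL final), 30 min dark, luminescence read.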
TDP1 block = blocks human tyrosyl-DNA phosphodiesterase 1 | recombinant TDP1, AlphaScreen DNA substrate cleavage | Potency, µM (doses to about 130 µM), without a hit: at the highest dose activity change, negative = inhibition, hits mostly inhibitors | 350,000 tested, 0.28% active | AID 485290; also: % is scaled to controls: 0 for no effect and ±100 for the full control effect; nearly all actives have a fitted effect of over 40% in size
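Here, a 5' biotin and 3' phosphotyrosine-FITC DNA oligonucleotide reports Tdp1 activity: intact substrate bridges AlphaScreen beads, while cleavage leaves a 3' phosphate and drops signal. All incubations at room temperature.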
JMJD2A Tudor inh = blocks the human JMJD2A Tudor domain | O75164 | AlphaScreen JMJD2A-Tudor / H3K4me3 peptide binding | Potency, µM (highest dose often 114 µM), for the others: at the highest dose activity change, negative = inhibition, most hits filed as inhibitors | 390,000 tested, 4.4% active | AID 504339; also: % is scaled to controls: 0 for no effect and ±100 for the full control effect; nearly all actives have a fitted effect of over 50% in size
G9a inh = blocks human histone lysine methyltransferase G9a; Potency, µM (series often up to 102 µM), inactives show at the highest dose activity, negative = inhibition, usual class: inhibitors; 350,000 tested, 8.8% active; G9a H3K9 monomethylation, AlphaScreen, 2 h; also: % is scaled to controls: 0 for no effect and ±100 for the full control effect; nearly all actives have a fitted effect of over 75% in size
Target sequence (Q96KQ7 913-1193 limits assumed): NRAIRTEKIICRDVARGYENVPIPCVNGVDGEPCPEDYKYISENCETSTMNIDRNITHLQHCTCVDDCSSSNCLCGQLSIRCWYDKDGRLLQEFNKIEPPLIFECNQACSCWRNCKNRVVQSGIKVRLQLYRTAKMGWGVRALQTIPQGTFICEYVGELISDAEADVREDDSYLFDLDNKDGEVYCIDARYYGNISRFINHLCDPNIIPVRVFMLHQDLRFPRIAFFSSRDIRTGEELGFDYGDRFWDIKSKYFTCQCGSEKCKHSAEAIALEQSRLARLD
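Signal arises when biotinylated H3K9 peptide, once monomethylated, bridges streptavidin donor and antibody-captured acceptor beads. Enzyme at 20 nM was preincubated 15 min with test compounds; peptide 500 nM and SAM 20 uM then reacted for 2 h.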
Sfp PPTase inh = inhibitors of Bacillus subtilis Sfp phosphopantetheinyl transferase; AID 1490; Potency, µM, for the others: largest response in the series, negative = inhibition, usual class: inhibitors; Q9F4F7; Biochemical Sfp PPTase activity, qHTS; 310,000 tested, 3.5% active;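 also: the enzyme is Sfp with the accession as filed and its product quenches rhodamine fluorescence; 0% = enzyme reaction without inhibitor and -100% = no enzyme wells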
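Buffer: 50 mM Hepes-Na pH 7.6, 10 mM MgCl2, 0.01% Nonidet P-40, 0.01% BSA. Enzyme 15 nM, pre-exposed to compound 15 min; substrates then added and fluorescence change tracked over 30 min.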
Numbers without * were called inactive; u = inconclusive; x = no result given; [ ] = dose if it differs, or a comment. Calls follow the shape of the dose curve; as a rule, active = well fitted curve in the direction sought with a large enough effect; inconclusive = small, poorly fitted or top-dose-only effect, or another doubt; inactive = no such curve, though single readings can be large; an effect the other way counts as inactive or inconclusive. Potency is read from the fitted curve at half-maximal effect.

SMILES	BAZ2B inh	HP1b chromo inh	TDP1 block	JMJD2A Tudor inh	G9a inh	Sfp PPTase inh
CCCCOC(=O)c1cccc(NC(=O)/C=C/c2ccccc2Cl)c1	14.6%	25.6%	0.4%[12.3 µM]	-12.4%	-2.8%[59 µM]	x
COc1ccc2c(c1)CCN=C2Cc1ccc(OC)c(OC)c1	-7.2%	20.1%	4.7%	-20.1%	3.98µM*	-5.3%
CCN(CC)c1ccc(/C=N/N2CCN(Cc3ccc(C)cc3C)CC2)c(O)c1	10µM*	20µM*	0.0%	22.4µM*	u	2.7%
N#Cc1c(N)oc(-c2ccc3c(c2)OCO3)c1-c1ccc2c(c1)OCO2	u	1.8%	5.1%	-31.9%	50.1µM*	3.7%
Cc1ccc(S(=O)(=O)N/N=C2\C(=O)C3(C)CCC2C3(C)C)cc1 (configuration not stated)	u	52.3%	8.4%	-8.3%	14.1µM*	19.2%
O=C(CCn1cnc2ccccc2c1=O)NCc1ccccc1	u	-11.5%[57 µM]	0.0%	89.1µM*	u	x
Cc1nc2nc(SCC(=O)NCCCN3CCCC3)nn2c(C)c1Cc1ccccc1Cl	-13.4%	-11.2%	5.4%[0.0935 µM]	-34.5%	79.4µM*	3.1%
Cc1ccccc1-n1c(-c2csc(C)c2C)n[nH]c1=S	-8.7%	22.3%	5.3%	50.1µM*	1µM*	-10.5%
Fc1ccc(F)c(CN2CCN(c3ncccn3)CC2)c1	-34.8%	15.4%	4.3%	-20.8%	-10.3%[59 µM]	5.3%
S=C(Nc1cccnc1)NC1CCCCCCC1	-0.4%	30.4%	2.3%	-2.4%	14.0%[59 µM]	2.6%
Cc1n[nH]c(=O)nc1Nc1ccc(O)cc1	9.0%	10.8%	-6.6%	-12.8%	79.4µM*	-4.2%
COc1ccccc1NCC(O)COc1ccc(C(C)(C)C)cc1 (configuration not stated)	22.4µM*	20µM*	3.7%	2.82µM*	7.94µM*	u
CCn1c(CNc2nc(-c3ccccc3)cs2)nnc1SCC(=O)NCc1ccccc1	2.3%	-14.9%	6.7%	u	-26.0%[59 µM]	-5.8%
CCc1ccc(CN2CCN(c3ncccn3)CC2)cc1	50.1µM*	-21.3%	x	20µM*	5.6%[0.501 µM]	u
Cc1ccc(C(C)C)c(OCC(=O)NNC(=O)Cc2ccc(S(=O)(=O)N3CCOCC3)s2)c1	x	13.9%[57 µM]	0.2%	-32.4%	x	x
O=C(NCc1cccc(Br)c1)c1ccc(NC(=O)N2CCCCc3ccccc32)cc1	6.7%	14.4%	-0.6%	-18.3%	51.6%[59 µM]	x
CC(=O)C1(O)CCC2C3CC(C)C4=CC(=O)C=CC4(C)C3(F)C(O)CC21C (configuration not stated)	x	30.5%	x	-6.2%	x	x
CN1CCN(CCCNC(=O)c2ccc3c(c2)N(Cc2ccccc2)CCS3)CC1	-11.7%	6.4%	3.9%	u	79.4µM*	-14.6%
Cn1nccc1C(=O)NC(=S)Nc1cc(Cl)cc(Cl)c1	-16.1%	-6.5%	x	22.4µM*	u	-82.0%
CCOc1cccc(NC(=O)C2CC(=O)N(CC)C(=Nc3ccc(F)cc3)S2)c1 (configuration not stated)	-2.0%	49.8%	x	5.9%	-7.6%[59 µM]	x
COc1ccc(NC(=O)CSCC(=O)Nc2sccc2C#N)cc1	-5.9%	25.3%	-3.9%[0.505 µM]	-17.2%	39.8µM*	x
COc1cc(/C=C2/C(=N)N3N=C(CC(=O)N4CCOCC4)SC3=NC2=O)ccc1OC(C)c1ccccc1 (configuration not stated)	-21.0%	9.6%	7.5%	-28.8%	-12.0%	23.8%
Cc1c(NC(=O)C(C)OC(=O)CCOc2ccccc2)c(=O)n(-c2ccccc2)n1C (configuration not stated)	0.1%	23.9%	x	-1.4%	u	x
CCc1ccccc1NC(=O)C(=O)NCCc1sc(-c2cccc(F)c2)nc1C	-4.9%	9.3%[57 µM]	7.7%	-16.0%	-2.5%[59 µM]	x
CC1CCCCN1C(=O)Nc1cccc(Cl)c1 (configuration not stated)	-19.7%	6.8%	1.0%	5.4%	-8.4%[59 µM]	5.8%
SMILES	BAZ2B inh	HP1b chromo inh	TDP1 block	JMJD2A Tudor inh	G9a inh	Sfp PPTase inh
Oc1ccccc1C1C=C(c2ccc3c(c2)OCO3)NC(c2cccc(Cl)c2)N1 (configuration not stated)	x	6.6%[57 µM]	2.1%	1.5%[57.1 µM]	x	x
COc1ccccc1NC(=O)c1ccc(S(=O)(=O)N2CCCC(C)C2)cc1 (configuration not stated)	-0.4%	17.4%	11.0%	-11.2%	9.9%	5.1%
O=C(O)c1cnc2[nH]c3ccccc3n2c1=O	-35.0%	0.4%	4.1%	u	50.1µM*	13.0%
S=c1[nH]nc(COc2ccccc2)n1/N=C/c1cccc(Cl)c1Cl	-18.6%	-5.8%	x	u	u	-1.9%
Cc1cccc(N2CCN(C(=O)CN3CCOc4ccccc43)CC2C)c1 (configuration not stated)	u	-14.6%	3.9%	u	50.1µM*	9.2%
OCCC1CN(Cc2cccc3c2OCO3)CCN1C1CCCCC1 (configuration not stated)	-2.7%	15.7%	-1.2%	-6.9%	0.6%	19.5%
COc1ccccc1-c1noc(CCCC(=O)Nc2ccc(C(N)=O)cc2)n1	2.1%	33.2%	x	-14.8%	-10.7%[59 µM]	18.4%
Cc1c(C(=O)Oc2cccc3cccnc23)cccc1[N+](=O)[O-]	14.1µM*	u	3.4%	44.7µM*	u	-18.5%
O=C(NC1CCCCC1)Oc1cc2oc(=O)sc2cc1Br	-18.6%	0.6%	x	-27.1%	39.8µM*	15.8µM*
Cn1cccc1CC(=O)N/N=C\c1c2ccccc2cc2ccccc12	-9.6%	-11.8%	9.8%	u	-1.0%[0.0925 µM]	-12.7%
O=C(O)CCNC(=O)c1ccccc1	4.5%	19.9%	5.5%	-9.0%	-40.4%[59 µM]	22.8%
Cn1c2cc(Br)sc2c2cnn(Cc3ccccc3F)c(=O)c21	x	x	x	0.7%	x	x
C=CCSc1nc2sc3c(c2c(=O)[nH]1)CC(C)(C)OC3	x	36.7%	x	-3.4%	x	x
Cc1ccc2c(c1)c(C)cc[n+]2Cc1ccccc1	6.9%	12.7%	5.5%	-8.2%	50.1µM*	17.8%
COc1ccc(C2NC(=S)NC3=C2CCCC3=C2SCCS2)cc1 (configuration not stated)	31.6µM*	-5.2%	5.1%	-27.1%	u	16.2%
CC(C)C1Oc2ccccc2N(CC(=O)NC2CCCCC2)C1=O (configuration not stated)	-2.5%	17.1%	x	6.2%	15.2%	15.1%
Cc1ccc2cc(C)c3nnc(SCc4ccc(C(=O)O)cc4)n3c2c1C	u	26.7%	-4.3%	39.8µM*	x	-6.8%
